The values below come from the supplement of paper PMC13380429.

For test [1], the system named is Vero E6 infected with SARS-CoV-2. The test can be described thus: morphology score (similarity to uninfected cells); higher = more like uninfected cells. Conditions: 24 h.
Test [2] shares this test system. The test can be described thus: SARS-CoV-2 infection rate relative to infected DMSO; higher = more infection, active = 60 or less. Conditions: 24 h.

As for `CC(=O)O[C@H]1C[C@@H]2CC[C@@H]3[C@H](CC[C@@]4(C)[C@H]3C[C@H](N3CC[N+](C)(C)CC3)[C@@H]4OC(C)=O)[C@@]2(C)C[C@@H]1N1CC[N+](C)(C)CC1` [pipecuronium] (10 µM), in test [1], the morphology score was found to be 0.0487. In test [2], the SARS-CoV-2 infection rate was 106% (inactive).

Molecule `CCOc1nc2cccc(C(=O)O)c2n1Cc1ccc(-c2ccccc2-c2nnn[nH]2)cc1` [candesartan] (10 µM) registered a morphology score in test [1] of 0.175. In addition, in test [2], the SARS-CoV-2 infection rate was 105% (inactive).

As to `CO[C@H]1C[C@H](O[C@H]2CC[C@@]3(C)[C@H](CC[C@@H]4[C@@H]3CC[C@]3(C)[C@@H](C5=CC(=O)OC5)[C@@H](OC(C)=O)C[C@]43O)C2)O[C@@H](C)[C@@H]1O` [oleandrin] (0.833333 µM), the morphology score in test [1] was -0.173. Besides, the SARS-CoV-2 infection rate in test [2] is 118% (inactive).

Turning to `Oc1ccc(C2CNCCc3c2cc(O)c(O)c3Cl)cc1` (stereo not given) [fenoldopam] (10 µM), in test [1], the morphology score is 0.226. Further, the SARS-CoV-2 infection rate in test [2] is 95% (inactive).

`CN(C)/C=N/c1c(I)cc(I)c(CCC(=O)O)c1I` [iopodic-acid] (10 µM): the morphology score in test [1] is 0.0727. For the same molecule, in test [2], the SARS-CoV-2 infection rate was 104% (inactive).

`Cc1oc(-c2ccccc2)nc1CCOc1ccc(CC2SC(=O)NC2=O)c2sccc12` (stereo not given) [edaglitazone] (10 µM): the morphology score in test [1] was 0.29. In test [2], the SARS-CoV-2 infection rate is 90.5% (inactive).

`c1ccc(-c2nc(CN3CCN(c4ncccn4)CC3)c[nH]2)cc1` (10 µM) gave a morphology score in test [1] of -0.0694. In addition, in test [2], the SARS-CoV-2 infection rate was 107% (inactive).

In test [1], `CNCCC=C1c2ccccc2CCc2ccccc21` [nortriptyline] (0.833333 µM) registered a morphology score of -0.1. In addition, in test [2], the SARS-CoV-2 infection rate was 110% (inactive).

On to `COc1ccc(CCN)cc1OC` [homoveratrylamine] (10 µM), for which the morphology score in test [1] was -0.0152. Also, in test [2], the SARS-CoV-2 infection rate is 118% (inactive).

Consider `O=C(CCCCC(=O)Nc1c(I)cc(I)c(C(=O)O)c1I)Nc1c(I)cc(I)c(C(=O)O)c1I` [iodipamide] (10 µM), for which, in test [1], the morphology score came to 0.0415. Besides, the SARS-CoV-2 infection rate in test [2] is 93% (inactive).

The molecule `O=C1OC(CN2CCOCC2)CN1/N=C/c1ccc([N+](=O)[O-])o1` (stereo not given) [furaltadone] (10 µM) gave a morphology score in test [1] of 0.0402. Besides, the SARS-CoV-2 infection rate in test [2] was 97% (inactive).

The molecule `O=C(O)C(=O)CBr` [3-bromopyruvate] (10 µM) displayed a morphology score in test [1] of -0.102. The SARS-CoV-2 infection rate in test [2] was 111% (inactive).

For the molecule `CCNC1=Nc2ccc(Cl)cc2C(C)(c2ccccc2)O1` (stereo not given) [etifoxine] (10 µM), the morphology score in test [1] was determined as 0.159. For the same molecule, the SARS-CoV-2 infection rate in test [2] was 106% (inactive).

The molecule `C[n+]1c2cc(N)ccc2cc2ccc(N)cc21.Nc1ccc2cc3ccc(N)cc3nc2c1` [acriflavine] (0.833333 µM) returned a morphology score in test [1] of 0.32. In test [2], the SARS-CoV-2 infection rate was 108% (inactive).

Take `Cc1cccc(-c2n[nH]cc2-c2ccc3ncccc3n2)n1` [repsox] (10 µM): in test [1], the morphology score stood at 0.188. Further, the SARS-CoV-2 infection rate in test [2] was 97% (inactive).

For the molecule `Brc1ccc(NC2C3CC4CC(C3)CC2C4)cc1` (stereo not given) [bromantan] (10 µM), in test [1], the morphology score is -0.111. Also, the SARS-CoV-2 infection rate in test [2] is 99.5% (inactive).

With `Cc1nc(-c2cn3c(n2)-c2ccc(-c4cnn(C(C)(C)C(N)=O)c4)cc2OCC3)n(C(C)C)n1` [taselisib] (0.833333 µM), in test [1], the morphology score was -0.0504. The SARS-CoV-2 infection rate in test [2] was 98.5% (inactive).

Turning to `CCN1CCN(C(=O)N[C@@H](C(=O)N[C@@H]2C(=O)N3C(C(=O)O)=C(CSc4nnnn4C)CS[C@H]23)c2ccc(O)cc2)C(=O)C1=O` [cefoperazone] (10 µM), in test [1], the morphology score was found to be 0.206. Also, the SARS-CoV-2 infection rate in test [2] was 104% (inactive).

`O=C1c2c(O)ccc(O)c2C(=O)c2c(NCCNCCO)ccc(NCCNCCO)c21` [mitoxantrone] (0.833333 µM) displayed a morphology score in test [1] of -0.00869. For the same molecule, the SARS-CoV-2 infection rate in test [2] is 108% (inactive).

`N=C(N)c1ccc(-c2ccc(-c3ccc(C(=N)N)cc3)o2)cc1` [furamidine] (10 µM): in test [1], the morphology score was -0.436. The SARS-CoV-2 infection rate in test [2] is 98% (inactive).

As to `CCc1c(-c2ccccc2)c(-c2ccccc2)nn1-c1ccccc1-c1cccc(OCC(=O)O)c1` (10 µM), the morphology score in test [1] is 0.0748. Besides, the SARS-CoV-2 infection rate in test [2] is 96.5% (inactive).

`Cc1c(Cn2c(C)nc3c(C(=O)O)cc(N4CCOCC4)cc32)cccc1C(F)(F)F` (0.833333 µM) registered a morphology score in test [1] of -0.135. For the same molecule, in test [2], the SARS-CoV-2 infection rate was 118% (inactive).

For `CC(Oc1c(Cl)cccc1Cl)C1=NCCN1` (stereo not given) [lofexidine] (10 µM), in test [1], the morphology score was -0.13. In addition, the SARS-CoV-2 infection rate in test [2] was 102% (inactive).

On to `Cc1cc(=O)n(-c2ccccc2)n1C` [phenazone] (10 µM), for which the morphology score in test [1] was -0.0495. Further, the SARS-CoV-2 infection rate in test [2] was 108% (inactive).

In test [1], `O=C1CNC(=O)CN1` [piperazinedione] (0.833333 µM) came in with a morphology score of 0.0804. In addition, the SARS-CoV-2 infection rate in test [2] was 106% (inactive).

For the molecule `CC(C)(C)CC(=O)Nc1c(F)cc(C(=O)/N=c2\sccn2COP(=O)(O)O)cc1F` (10 µM), the morphology score in test [1] amounted to 0.0762. Moreover, the SARS-CoV-2 infection rate in test [2] was 93.5% (inactive).

In test [1], `CC1CCN(CC[C@H]2CCCN2S(=O)(=O)c2cccc(O)c2)CC1` (10 µM) showed a morphology score of 0.0739. For the same molecule, the SARS-CoV-2 infection rate in test [2] is 102% (inactive).

Consider `CC(C)C[C@H](NC(=O)CNC(=O)c1cc(Cl)ccc1Cl)B1OC(=O)C(CC(=O)O)(CC(=O)O)O1` (0.833333 µM), for which the morphology score in test [1] is -0.0464. Further, in test [2], the SARS-CoV-2 infection rate was 108% (inactive).

Turning to `C[C@@H](CN1CCC(Cc2ccccc2)CC1)[C@@H](O)c1ccc(O)cc1` (10 µM), the morphology score in test [1] was 0.157. In test [2], the SARS-CoV-2 infection rate is 98.5% (inactive).

For the molecule `CCOC(=O)c1ncc2[nH]c3cccc(OC(C)C)c3c2c1C` (10 µM), the morphology score in test [1] turned out to be 0.286. Further, in test [2], the SARS-CoV-2 infection rate was 88.5% (inactive).
